From PubChem BioAssay AID1159580 (chemical genetic matrix, 2015)
In all, about 5,500 compounds went through this assay and about 2,000 (36%) were called active. About 18% were inconclusive and are not listed. Cut-off read from the data, not from the text of the source: active = normalized growth mostly below about 0.91 (no sharp cut-off); inconclusive = no clear call, values can overlap the other calls; inactive = mostly above about 0.92. The list shows a part of the results.

Experiment: chemical genetic growth profiling, strain panel (AID 1159580);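 note: tested at 20 µM; growth read once vehicle control cultures reached saturation at 30 °C; 1 = growth at the plate median or of vehicle wells; lower values mean less growth of the strain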
Conditions: S. cerevisiae deletion strains, growth OD
[1] = locus YAL013W, strain DEP1, hits give low values
[2] = locus YNL153C, strain GIM3, hits give low values
[3] = locus YPL055C, strain LGE1, hits give low values
[4] = locus YCL061C, strain MRC1, hits give low values
[5] = locus YHR030C, strain SLT2, hits give low values
[6] = locus YJL187C, strain SWE1, hits give low values
[7] = locus YHR079C, strain IRE1, hits give low values
[8] = locus YJL095W, strain BCK1, hits give low values
[9] = locus YJR066W, strain TOR1, hits give low values
[10] = locus YLR113W, strain HOG1, hits give low values
[11] = locus YNL183C, strain NPR1, hits give low values
[12] = locus YOR231W, strain MKK1, hits give low values
[13] = locus YPL256C, strain CLN2, hits give low values

Measured: normalized growth

N[C@@]1(C(=O)O)CC[C@@H](C(=O)O)C1
inactive: [1] 1.02 | locus YAL040C, strain CLN3, hits give low values 1.01 | locus YCL061C, strain MRC1 (second series), hits give low values 1 | locus YDR363W, strain ESC2, hits give low values 1.04 | locus YER002W, strain NOP16, hits give low values 1.01 | locus YGR229C, strain SMI1, hits give low values 1.03 | [2] 1 | locus YNL175C, strain NOP13, hits give low values 1.01 | locus YNL197C, strain WHI3, hits give low values 1.02 | locus YNL224C, strain SQS1, hits give low values 1.02 | locus YOR083W, strain WHI5 (second series), hits give low values 1.01 | [3] 1.02

N#C/C(=C\Nc1ccc2c(c1)OCCO2)S(=O)(=O)c1ccc(C(F)(F)F)cn1
active: [5] 0.593 | [6] 0.733 | locus YLR085C, strain ARP6, hits give low values 0.742 | locus YNL298W, strain CLA4 (second series), hits give low values 0.835
inactive: [1] 0.985 | locus YBR229C, strain ROT2, hits give low values 1 | [4] 1.03 | locus YDL101C, strain DUN1, hits give low values 0.995 | locus YDL134C, strain PPH21, hits give low values 1 | locus YDR150W, strain NUM1, hits give low values 1.01 | locus YEL061C, strain CIN8, hits give low values 0.974 | locus YGR078C, strain PAC10, hits give low values 1.02 | locus YHR087W, strain rtc3, hits give low values 1.01 | locus YJR043C, strain POL32, hits give low values 1.02 | locus YJR075W, strain HOC1, hits give low values 1.02 | locus YKL190W, strain CNB1, hits give low values 0.98 | locus YLR039C, strain RIC1, hits give low values 1.02 | locus YLR058C, strain SHM2 (second series), hits give low values 1 | locus YLR262C, strain YPT6, hits give low values 1.01 | locus YML094W, strain GIM5, hits give low values 0.906 | locus YMR219W, strain ESC1, hits give low values 0.993 | locus YMR263W, strain SAP30, hits give low values 1.02 | [2] 1.02 | locus YNL322C, strain KRE1, hits give low values 0.996 | locus YNR030W, strain Alg12, hits give low values 0.978 | [3] 1.11 | locus YPL241C, strain CIN2, hits give low values 0.966 | locus YPR135W, strain CTF4, hits give low values 1.06

O=C(O)c1cccc(O)c1O
inactive: locus YAL021C, strain ccr4, hits give low values 1.02 | locus YAL026C, strain drs2, hits give low values 1.02 | locus YAL030W, strain snc1, hits give low values 1.01 | locus YBL061C, strain skt5, hits give low values 1.03 | locus YBR009C, strain hhf1, hits give low values 1.02 | locus YBR023C, strain chs3, hits give low values 1.02 | locus YBR171W, strain sec66, hits give low values 1.03 | locus YBR231C, strain swc5, hits give low values 1.02 | locus YBR279W, strain paf1, hits give low values 1.02 | locus YCL011C, strain gbp2, hits give low values 1.02 | locus YCL016C, strain dcc1, hits give low values 1.01 | [4] 1.01 | locus YCL069W, strain vba3, hits give low values 1.02 | locus YCR088W, strain abp1, hits give low values 1.02 | locus YDL005C, strain med2, hits give low values 1.02 | locus YDL040C, strain nat1, hits give low values 1.02 | locus YDR001C, strain nth1, hits give low values 1.02 | locus YDR069C, strain doa4, hits give low values 1.02 | locus YDR137W, strain rgp1, hits give low values 1.02 | locus YDR159W, strain sac3, hits give low values 1.03 | locus YDR195W, strain ref2 0.997 | locus YDR297W, strain sur2, hits give low values 1.02 | locus YDR334W, strain swr1, hits give low values 1.02 | locus YDR335W, strain msn5, hits give low values 1.02 | locus YDR392W, strain spt3, hits give low values 1.04 | locus YEL003W, strain gim4, hits give low values 1.02 | locus YEL037C, strain rad23, hits give low values 1.02 | locus YEL061C, strain CIN8 (second series), hits give low values 1.02 | locus YER015W, strain faa2, hits give low values 1.03 | locus YER016W, strain bim1, hits give low values 1.01 | locus YER111C, strain swi4, hits give low values 1.03 | locus YER155C, strain BEM2 (second series), hits give low values 1.04 | locus YFR010W, strain ubp6, hits give low values 1.02 | locus YGL167C, strain pmr1, hits give low values 1.02 | locus YGL173C, strain kem1, hits give low values 1.03 | locus YGL227W, strain vid30, hits give low values 1.03 | locus YGL240W, strain doc1, hits give low values 1.02 | locus YGL253W, strain hxk2, hits give low values 1.02 | locus YHR013C, strain ard1, hits give low values 1.02 | locus YHR027C, strain rpn1, hits give low values 1.01 | [5] 1.06 | [7] 1.03 | locus YHR142W, strain chs7, hits give low values 1.01 | locus YJL092W, strain hpr5, hits give low values 1.02 | locus YJL095W, strain BCK1 (second series), hits give low values 1.01 | [8] 1.03 | locus YJL115W, strain asf1, hits give low values 1.03 | locus YJL129C, strain trk1, hits give low values 1.04 | locus YJL154C, strain vps35, hits give low values 1.02 | locus YJL164C, strain tpk1, hits give low values 1 | locus YJL166W, strain qcr8, hits give low values 1.02 | [6] 1.03 | [9] 0.99 | locus YKL160W, strain elf1, hits give low values 1.03 | locus YKR026C, strain gcn3, hits give low values 1.03 | locus YKR091W, strain srl3, hits give low values 1.02 | locus YLL001W, strain dnm1, hits give low values 1.02 | locus YLL026W, hits give low values 1.02 | locus YLL041C, strain sdh2, hits give low values 1.02 | locus YLR027C, strain aat2, hits give low values 1.01 | [10] 1.06 | locus YLR221C, strain rsa3, hits give low values 1.01 | locus YLR258W, strain gsy2, hits give low values 1.02 | locus YLR262C, strain YPT6 (second series), hits give low values 1.02 | locus YLR320W, strain mms22, hits give low values 1.03 | locus YLR342W, strain FKS1, hits give low values 1.03 | locus YLR357W, strain rsc2, hits give low values 1.01 | locus YLR370C, strain arc18, hits give low values 1.01 | locus YLR384C, strain iki3, hits give low values 1.02 | locus YML120C, strain ndi1, hits give low values 1.01 | locus YMR058W, strain fet3, hits give low values 1.02 | locus YMR125W, strain sto1, hits give low values 1.04 | locus YMR129W, hits give low values 1.03 | locus YMR205C, strain PFK2, hits give low values 1.03 | locus YMR231W, strain pep5, hits give low values 1.02 | locus YNL071W, strain lat1, hits give low values 1.01 | [11] 0.987 | locus YNL209W, strain ssb2, hits give low values 1.02 | locus YNL248C, strain rpa49, hits give low values 1.01 | locus YNL322C, strain KRE1 (second series), hits give low values 1.02 | locus YNR049C, strain mso1, hits give low values 1.02 | locus YOR001W, strain rrp6, hits give low values 1.03 | locus YOR070C, strain gyp1, hits give low values 1.02 | locus YOR080W, strain dia2, hits give low values 1.02 | locus YOR083W, strain WHI5, hits give low values 1.03 | locus YOR106W, strain vam3, hits give low values 1.02 | [12] 1.05 | locus YOR265W, strain rbl2, hits give low values 1.01 | locus YOR270C, strain vph1, hits give low values 1.05 | locus YOR290C, strain snf2, hits give low values 1.03 | locus YPL051W, strain arl3, hits give low values 1.02 | locus YPL078C, strain atp4, hits give low values 1.03 | locus YPL106C, strain sse1, hits give low values 1.02 | locus YPL240C, strain hsp82, hits give low values 1.03 | [13] 1.05

O=C(O)c1cccc2cccc(C(=O)O)c12
active: locus YAR019C, strain CDC15, hits give low values 0.085 | locus YBL105C, strain PKC1, hits give low values 0.0837 | locus YBR135W, strain CKS1, hits give low values 0.0904 | locus YBR136W, strain MEC1, hits give low values 0.0904 | locus YBR160W, strain CDC28, hits give low values 0.086 | locus YDL017W, strain CDC7, hits give low values 0.0824 | locus YDL028C, strain MPS1, hits give low values 0.0878 | locus YDL108W, strain KIN28, hits give low values 0.0876 | locus YDL214C, strain PRR2, hits give low values 0.0872 | locus YDR052C, strain DBF4, hits give low values 0.0886 | locus YDR054C, strain cdc34, hits give low values 0.0879 | locus YDR477W, strain SNF1, hits give low values 0.0946 | locus YER123W, strain YCK3, hits give low values 0.0991 | locus YER133W, strain GLC7, hits give low values 0.0939 | locus YFL009W, strain cdc4, hits give low values 0.0889 | locus YFL029C, strain CAK1, hits give low values 0.0833 | locus YFR003C, strain YPI1, hits give low values 0.0828 | locus YFR019W, strain FAB1, hits give low values 0.0952 | locus YGR040W, strain KSS1, hits give low values 0.11 | locus YGR052W, strain FMP48, hits give low values 0.113 | locus YGR092W, strain DBF2, hits give low values 0.107 | [5] 0.123 | [7] 0.109 | locus YHR082C, strain KSP1, hits give low values 0.135 | locus YHR205W, strain SCH9, hits give low values 0.0046 | locus YIL147C, strain SLN1, hits give low values 0.0851 | [8] 0.118 | locus YJL128C, strain PBS2, hits give low values 0.0989 | locus YJL157C, strain FAR1, hits give low values 0.0897 | locus YJR016C, strain ILV3, hits give low values 0.0848 | locus YJR066W, strain TOR1 (second series), hits give low values 0.101 | [9] 0.145 | locus YKL048C, strain ELM1, hits give low values 0.12 | locus YKL067W, strain YNK1, hits give low values 0.0918 | locus YKL101W, strain HSL1, hits give low values 0.114 | locus YKL193C, strain SDS22, hits give low values 0.0868 | locus YKL203C, strain TOR2, hits give low values 0.108 | [10] 0.184 | locus YLR133W, strain CKI1, hits give low values 0.0857 | locus YLR403W, strain SFP1, hits give low values 0.00123 | locus YML070W, strain DAK1, hits give low values 0.117 | locus YMR001C, strain CDC5, hits give low values 0.0843 | locus YMR205C, strain PFK2 (second series), hits give low values 0.0905 | locus YMR277W, strain FCP1, hits give low values 0.0893 | locus YNL006W, strain LST8, hits give low values 0.077 | locus YNL020C, strain ARK1, hits give low values 0.0896 | locus YNL161W, strain CBK1, hits give low values 0.0944 | [11] 0.112 | locus YNL207W, strain RIO2, hits give low values 0.0871 | locus YNL222W, strain SSU72, hits give low values 0.089 | locus YNL307C, strain MCK1 (second series), hits give low values 0.103 | locus YOL078W, strain AVO1, hits give low values 0.0865 | locus YOL136C, strain PFK27, hits give low values 0.0961 | locus YOR061W, strain CKA2, hits give low values 0.0989 | locus YOR119C, strain RIO1, hits give low values 0.104 | [12] 0.115 | locus YOR329C, strain SCD5, hits give low values 0.082 | locus YPL031C, strain PHO85, hits give low values 0.102 | locus YPL153C, strain RAD53, hits give low values 0.101 | locus YPL204W, strain HRR25, hits give low values 0.0938 | locus YPL209C, strain IPL1, hits give low values 0.0815 | [13] 0.162 | locus YPR025C, strain CCL1, hits give low values 0.0896 | locus YPR106W, strain ISR1, hits give low values 0.281 | strain NNK1, hits give low values 0.0867 | strain TSCII, hits give low values 0.0877
